For the assay, the target named is Luciferin 4-monooxygenase (Photinus pyralis) (UniProt P08659). As to the kind of experiment: qHTS Assay for Inhibitors of Firefly Luciferase from the GSK Published Protein Kinase Inhibitor Set. Particulars: purified firefly luciferase, luminescence inhibition; series mostly up to 57.5 µM. The method in brief:
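Purified P. pyralis luciferase, 10nM, with 10uM D-luciferin and 10uM ATP in 50mM Tris acetate pH 7.5, 10mM Mg acetate, 0.01% Tween-20, 0.05% BSA. Titration ~60uM to 300pM; luminescence read after about 5 min.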
On the technique in general: Quantitative high-throughput screening tests each substance at several concentrations.

SMILES strings stand for the structures. Inconclusive results are not listed. Where a call stands in place of a potency, no number is given. Active and inactive are the calls of the source. Calls come from the whole dose curve; as a rule, active = well fitted inhibition curve with a large enough effect; inconclusive = small, poorly fitted or top-dose-only effect; inactive = flat fitted curve, though single readings scatter.
Potency is the fitted concentration of half-maximal effect.

Sequence of Luciferin 4-monooxygenase (Photinus pyralis) (P08659 whole entry, looked up): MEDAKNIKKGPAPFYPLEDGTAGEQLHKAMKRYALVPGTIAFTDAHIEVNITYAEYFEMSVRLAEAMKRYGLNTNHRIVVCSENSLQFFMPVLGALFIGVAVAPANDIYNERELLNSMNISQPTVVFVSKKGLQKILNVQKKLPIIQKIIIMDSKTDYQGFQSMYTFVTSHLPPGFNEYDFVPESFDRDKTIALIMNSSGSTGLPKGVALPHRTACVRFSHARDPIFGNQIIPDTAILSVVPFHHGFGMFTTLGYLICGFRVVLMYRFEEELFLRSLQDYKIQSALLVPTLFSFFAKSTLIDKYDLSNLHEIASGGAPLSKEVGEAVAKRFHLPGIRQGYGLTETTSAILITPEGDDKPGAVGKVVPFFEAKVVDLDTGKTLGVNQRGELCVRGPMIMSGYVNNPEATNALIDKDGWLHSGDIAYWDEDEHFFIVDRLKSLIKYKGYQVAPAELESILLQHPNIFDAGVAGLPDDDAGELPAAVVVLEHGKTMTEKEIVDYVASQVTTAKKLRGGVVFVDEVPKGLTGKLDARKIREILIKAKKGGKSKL

Turning to `CCS(=O)(=O)c1ccc(OC)c(Nc2ncc(-c3cccc(-c4ccccc4F)c3)o2)c1`, the Potency result is “inactive”.

Take `CNC(=O)c1cncc(C=Cc2c(Cl)cccc2Cl)c1`: the Potency is 16.3 µM (active).

For `c1ccc(Oc2ccc(Nc3ncc(-c4ccccc4)o3)cc2)cc1`, the Potency result was “inactive”.

Take `CCOc1ccc2c(-c3ccnc(Nc4cccc(C(F)(F)F)c4)n3)cnn2n1`: the Potency entry is “inactive”.

As to `Nc1nccc(-c2c(-c3ccc(F)cc3)ncn2C2CCC(O)CC2)n1` (stereo not drawn), the Potency entry was “inactive”.

For `CN(c1ccc(NC(=O)Nc2c(Cl)cccc2Cl)cc1)c1ccnc(Nc2cccc(CS(C)(=O)=O)c2)n1`, the Potency is 0.58 µM (active).

`CC(Oc1cc(-n2cnc3ccc(OCC(O)CO)cc32)sc1C(N)=O)c1ccccc1Cl` (stereo not drawn): the Potency result is “inactive”.

As for `Fc1cccc(COc2ccc(Nc3ncnc4cc(-c5ccc[nH]5)sc34)cc2Cl)c1`, the Potency result was “inactive”.

`O=C1NC(=O)C(c2ccc(Cl)cc2)=C1Nc1ccc(Cl)c(C(=O)O)c1`: the Potency entry was “inactive”.

Consider `CN(C)c1ccc2[nH]c(O)c(C=Nc3ccc(S(N)(=O)=O)cc3)c2c1`, for which the Potency entry is “inactive”.

With `CC(=O)Nc1cccc(C#Cc2cncnc2Nc2ccc(OCc3cccc(F)c3)c(Cl)c2)c1`, the Potency result is “inactive”.

Consider `CCn1c(-c2nonc2N)nc2ccncc21`, for which the Potency entry was “inactive”.

In the case of `COc1ccc2ncnc(Nc3ccc(OCc4ccccc4)cc3)c2c1`, the Potency entry was “inactive”.

For `CC1=C(C(=O)Nc2ccc3n[nH]c(C)c3c2)C(c2ccc(C(F)(F)F)cc2)CC(=O)N1` (stereo not drawn), the Potency entry is “inactive”.

Consider `NS(=O)(=O)c1ccc(N=Nc2c(O)[nH]c3ccc(C(=O)NCCCn4ccnc4)cc23)cc1`, for which the Potency entry is “inactive”.

`COc1cc2ncn(-c3cc(OCc4ccccc4C(F)(F)F)c(C(=O)N(C)C)s3)c2cc1OC`: the Potency entry is “inactive”.

Take `CS(=O)(=O)CCNCc1ccc(-c2ccc3ncnc(Nc4ccc(OCc5cccc(F)c5)c(C(F)(F)F)c4)c3c2)o1`: the Potency entry was “inactive”.

Turning to `O=C1Nc2ccc(C(=O)c3ccco3)cc2/C1=C/c1cc(Cl)c(O)c(Cl)c1`, the Potency was 18.3 µM (active).

Take `CCn1c(-c2nonc2N)nc2c(C#CC(C)(C)O)nc(OCCNC)cc21`: the Potency result was “inactive”.

Turning to `CCn1c(-c2nonc2N)nc2c(C#CC(C)(C)O)ncc(OCC3CCNCC3)c21`, the Potency entry was “inactive”.

For the compound `COc1cc(N2CCN(C(C)C)CC2)ccc1Nc1nc(Nc2cccc3ncccc23)c2cc[nH]c2n1`, the Potency result is “inactive”.

With `O=C(Nc1ccc(Oc2ccc3nc(NC(=O)c4ccccc4)[nH]c3c2)cc1)Nc1cc(C(F)(F)F)ccc1F`, the Potency result is “inactive”.

`Clc1ccc(CNc2nccc(-c3cnn4ncccc34)n2)cc1`: the Potency result is “inactive”.

Take `CN(C)c1cc2c(Nc3ccc4c(cnn4Cc4ccccc4)c3)ncnc2cn1`: the Potency result is “inactive”.

On to `Cn1c(-c2nonc2N)nc2cnccc21`, for which the Potency entry was “inactive”.

Take `CNC(=O)c1sc(-n2cnc3cc(OC)c(OC)cc32)cc1OCc1ccccc1C(F)(F)F`: the Potency entry is “inactive”.

`CCN1CCC(C(=O)Nc2n[nH]c3nnc(-c4cccc(F)c4F)cc23)CC1`: the Potency result is “inactive”.

Turning to `Fc1ccc(-c2cc(-c3cn[nH]c3-c3ccccn3)ccn2)cc1`, the Potency entry was “inactive”.

As for `Cc1cc(O)cc(C)c1C=Cc1cncc(C(=O)N(C)C)c1`, the Potency entry is “inactive”.

For the compound `CC1=C(C(=O)Nc2ccc3[nH]ncc3c2)C(c2ccc(Cl)c(Cl)c2)CC(=O)N1` (stereo not drawn), the Potency result was “inactive”.

As to `COc1cc(Nc2ncc3c(C)nc(-c4cccc(C(F)(F)F)c4)n3n2)cc(OC)c1OC`, the Potency result was “inactive”.

As for `O=S(=O)(CCOCc1ccc(-c2ccc3ncnc(Nc4ccc(OCc5cccc(F)c5)c(Cl)c4)c3c2)o1)c1ccccc1`, the Potency result was “inactive”.

With `COc1cc(N2CCN(C(C)C)CC2)ccc1Nc1nc(Nc2ccc(F)cc2C(=O)NCC(O)CO)c2cc[nH]c2n1` (stereo not drawn), the Potency result is “inactive”.

The record behind these values is PubChem BioAssay AID652016 (National Center for Advancing Translational Sciences (NCATS), 2013).
